Source: PubChem
L3MBTL1 block: qHTS Assay for the Inhibitors of L3MBTL1 | actives 0.66% (n = 230,000) | Potency, µM (series often up to 57.1 µM), without a hit: at the highest dose activity, negative = inhibition, usual class: inhibitors | Lethal(3)malignant brain tumor-like protein 1 (Homo sapiens), Q9Y468 | AlphaScreen L3MBTL1–H3K9me1 peptide binding | AID 485360, 2010; also: % is scaled to controls: 0 for no effect and ±100 for the full control effect; nearly all actives have a fitted effect of over 60% in size
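AlphaScreen proximity signal between nickel-chelate acceptor and streptavidin donor beads (final 10 ug/mL) reports binding of 50 nM L3MBTL1 to 75 nM biotin-H3 K9me1 peptide; complex incubated with compounds 30 min at room temperature; cefsulodin titration as control.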
BAZ2B block: qHTS Assay for Inhibitors of BAZ2B; actives 4.4% (n = 360,000); Potency, µM (titrated, usually from 114 µM), for the others: top-dose activity change, negative = inhibition, most hits filed as inhibitors; AlphaScreen BAZ2B-H3K14Ac peptide displacement; also: % is scaled to controls: 0 for no effect and ±100 for the full control effect; nearly all actives have a fitted effect of over 60% in size
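Compounds, titrated to a top concentration of 110 uM, were incubated 30 min at room temperature with preformed BAZ2B/acetyl-K14 H3 peptide complex (50 nM each). Proximity signal was measured by AlphaScreen after 20 min with beads.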
G9a inh: qHTS Assay for Inhibitors of Histone Lysine Methyltransferase G9a | Histone-lysine N-methyltransferase EHMT2 (Homo sapiens), Q96KQ7 | G9a H3K9 monomethylation, AlphaScreen, 2 h | Potency, µM (top dose mostly 102 µM), inactives show at the highest dose activity, negative = inhibition, usual class: inhibitors | actives 8.8% (n = 350,000); also: % is scaled to controls: 0 for no effect and ±100 for the full control effect; nearly all actives have a fitted effect of over 75% in size
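Chemiluminescent proximity detection of H3K9 monomethylation, read after 10 min bead incubation in the dark. Reaction: 20 nM G9a, 500 nM biotin-H3K9 peptide, 20 uM SAM cofactor, 2 h, room temperature, following 15 min enzyme-compound preincubation.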
GLS inh: qHTS for Inhibitors of Glutaminase (GLS). actives 0.21% (n = 410,000). GLS enzymatic activity, qHTS titration. Potency, µM (doses to about 45.5 µM), inactives show at the highest dose activity change, negative = inhibition, usual class: inhibitors. AID 624170, 2012; also: % is scaled to controls: 0 for no effect and ±100 for the full control effect
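Assay buffer: 45 mM KH2PO4 pH 8.2, 0.02% Tween-20. hKGA acts on L-glutamine (1 mM solution added); product glutamate is reported by an oxidase/peroxidase Amplex Red coupling, with fluorescence taken at baseline and 30 min.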
JMJD2A Tudor: qHTS Assay for Inhibitors of JMJD2A-Tudor Domain; Lysine-specific demethylase 4A (Homo sapiens), O75164; AlphaScreen JMJD2A-Tudor / H3K4me3 peptide binding; Potency, µM (doses to about 114 µM), for inactives: at the highest dose activity change, negative = inhibition, hits mostly inhibitors; actives 4.4% (n = 390,000); AID 504339, 2011; also: % is scaled to controls: 0 for no effect and ±100 for the full control effect; nearly all actives have a fitted effect of over 50% in size
HP1b binding inh: HTS for Inhibitors of HP1-beta Chromodomain Interactions with Methylated Histone Tails | Potency, µM (highest dose often 114 µM), without a hit: at the highest dose activity change, negative = inhibition, usual class: inhibitors | actives 0.56% (n = 390,000) | AlphaScreen HP1-beta / biotin-H3K9me3 peptide binding | Chromobox protein homolog 1 (Homo sapiens), P83916; also: nearly all actives have a fitted effect of over 70% in size
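Compound inhibition of the preformed complex between 50 nM HP1-beta and 50 nM biotinylated H3K9me3 peptide was read by AlphaScreen. Buffer was PBS pH 7.4 with 0.01% Tween-20. Incubations ran 30 min at room temperature, with 10 ug/mL donor/acceptor beads.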
Starred values were filed as active, the others as inactive; ? = inconclusive; . = no result given; [ ] = dose if it differs, or a comment. Most compounds without a hit are left out; they make up all but 10% or so of the library. Calls follow the shape of the dose curve; as a rule, active = well fitted curve in the direction sought with a large enough effect; inconclusive = small, poorly fitted or top-dose-only effect, or another doubt; inactive = no such curve, though single readings can be large; an effect the other way counts as inactive or inconclusive. Potency is read from the fitted curve at half-maximal effect.

SMILES	L3MBTL1 block	BAZ2B block	G9a inh	GLS inh	JMJD2A Tudor	HP1b binding inh
COc1cccc(Cn2c(Cn3c(-c4cnccn4)nc4ccccc43)nc3ccccc32)c1	.	.	.	-18.2%	.	.
Oc1cccc(-c2nc3ccccc3s2)c1	.	9.2%	?	14.6%	-2.3%	59.1%
O=C(Nc1ccc(C2=NCCN2)cc1)c1ccc(Cl)c(C(=O)Nc2ccc(C3=NCCN3)cc2)c1	-20.6%	-23.3%	17.8µM*	.	.	.
COc1cccc(CCC(=O)Nc2cc3c(cc2C(=O)O)OCCCO3)c1OC	10.4%	-19.7%	7.94µM*	15.8%	-14.3%	20.9%
Cc1nc(N2CCCC2)c2c(C(=O)Nc3ccc(C)c(Cl)c3)c(C)oc2n1	.	6.9%[57.1 µM]	-6.4%[59 µM]	7.6%	-14.2%	47.8%
NC(=O)C1CCCN(Cc2ccc3ccccc3c2)C1 (stereo not given)	-5.7%	2.9%	?	-0.2%	-19.9%	10.4%
CC1(C)Cc2c(sc(NC(=S)NC(=O)c3ccccc3)c2C(=O)O)CO1	-5.5%	?	39.8µM*	24.0%	-31.2%	-25.2%
O=C(O)c1ccccc1C(=O)Nc1ccccn1	40.7%	-28.2%	?	0.2%	-35.1%	12.5%
CCOc1ccc(C(=O)CN2CCN(S(=O)(=O)c3ccc(Br)cc3)CC2)cc1	0.0%	-35.6%	31.6µM*	-4.4%	-6.9%	62.2%
CCc1ccc(NC(=O)CCn2cccc2)cc1	.	?	50.1µM*	4.1%	-29.8%[57.1 µM]	-16.8%
Cc1ccc(O)c(-c2n[nH]c3c2C(c2ccc(F)cc2)N(Cc2ccco2)C3=O)c1 (stereo not given)	.	?	-31.5%[59 µM]	0.6%	?	-25.0%
CCC(=O)c1ccccc1OCCN1CCN(CC)CC1	11.7%	35.5µM*	14.1µM*	3.3%	14.1µM*	?
CN(C)CCn1c(=O)n(Cc2ccco2)c(=O)c2c3c(sc21)CCCCC3	-9.8%	?	?	2.2%	?	9.2%
Cc1ccc(S(=O)(=O)c2cn(Cc3ccccc3F)c3cc4c(cc3c2=O)OCO4)cc1	.	2.0%	-1.7%[59 µM]	-15.4%	-6.0%	46.2%
O=C(COC(=O)c1cccc(C(=O)OCC(=O)NC2CC2)n1)NC1CC1	8.3%	.	14.1µM*	-3.2%	?	9.5%
Cc1cc(C)c(NC(=O)/C=C\C(=O)O)c([N+](=O)[O-])c1	.	2.1%	3.55µM*	-3.3%	?	9.2%
CCCCNC(=S)N1CCN(CC)CC1	6.6%	50.1µM*	.	-4.5%	44.7µM*	?
CCCNC(=S)N1CCN(C)CC1	0.5%	39.8µM*	10µM*	2.6%	8.91µM*	?
COc1cccc(/C=c2\sc3nc(-c4cccs4)nn3c2=O)c1OC	6.7%	-24.0%	-42.3%[59 µM]	-0.1%	-20.8%	-18.8%
Cc1nc2ccc(NC(=O)N3CCOCC3)cc2nc1C	-1.0%	-11.0%	0.0%	-2.0%	-22.8%	13.8%
O=C1C(=O)N(CC2CCCO2)C(c2ccccc2[N+](=O)[O-])/C1=C(/O)c1ccccc1 (stereo not given)	9.5%	?	31.6µM*	6.2%	-30.6%	14.1%
CCc1ccc(Nc2n[n+](-c3ccccc3)c(-c3ccc(N(CC)CC)cc3)s2)cc1	-12.0%	39.8µM*	12.6µM*	8.5%	39.8µM*	?
Cc1nc2ccc(N=NN(C)C)cc2[nH]1	4.1%	-21.3%	.	0.4%	-22.8%	15.8µM*
CCn1c(CNc2cccc(C(F)(F)F)c2)n[nH]c1=S	7.4%	-10.9%	.	-16.0%	50.1µM*	22.0%
Cc1ccc(-c2n[nH]c(=S)n2/N=C/C=C/c2ccccc2[N+](=O)[O-])cc1	.	?	0.282µM*	?	-35.8%	?
SMILES	L3MBTL1 block	BAZ2B block	G9a inh	GLS inh	JMJD2A Tudor	HP1b binding inh
O=C(NNC(=O)c1ccco1)c1csc(N2CCOCC2)n1	0.7%	?	7.08µM*	-3.9%	-0.7%	36.9%
N#C/C(=C\c1ccc(-c2ccc(C(=O)O)cc2)o1)c1nc2ccccc2[nH]1	-9.1%	-0.9%	-37.1%[59 µM]	-12.1%	89.1µM*	?
COc1ccc(-c2nc3ccccc3nc2-c2ccc(OC)c(OC)c2)cc1OC	7.3%	19.4%	20µM*	2.8%	40.1%	113.8%
Cc1cc(/C=N/O)c(C)n1-c1cccc(Cl)c1	-19.6%	50.1µM*	44.7µM*	19.7%	?	?
O=C(Cn1c(=O)n(-c2ccccc2)c(=O)c2c3c(sc21)CCCC3)Nc1ccc(F)cc1F	.	?	-31.9%[59 µM]	18.1%	-7.5%	14.4%
CC(=O)c1cccc(NC(=O)c2cc(-c3ccc(Cl)s3)nc3ccccc23)c1	.	4.3%	9.0%[59 µM]	0.1%	-1.4%	37.0%
COc1cc(C(=O)NC2(C(F)(F)F)C(=O)NC(C)=C2C#N)cc(OC)c1OC (stereo not given)	.	-0.5%	9.8%[59 µM]	4.5%	1.9%	14.2%
COc1ccc(NC(=O)C2CCN(S(=O)(=O)c3cccc(-c4noc(C)n4)c3)CC2)cc1OC	.	-17.6%	-0.8%[59 µM]	-1.7%	-26.3%	?
Fc1cccc(/C=N/n2c(C3CCCCC3)n[nH]c2=S)c1	.	17.7%	?	-23.5%	-13.7%	28.2%
Cc1ccc(Nc2c(-c3ccc(Br)o3)nc3ccccn23)cc1	.	?	-12.6%[59 µM]	3.1%	-12.0%	17.9%
COc1ccc(OC)c(CN2CCN(C(=O)c3cccc(S(=O)(=O)Nc4ccccc4OC)c3)CC2)c1	-8.2%	?	-50.0%	26.5%	-35.6%	-11.0%
O=C(Cn1nc(N2CCN(c3ccccc3)CC2)ccc1=O)NCc1ccccc1F	.	-10.9%	1.4%[59 µM]	20.7%	-21.1%	13.1%
Cc1ccc(-n2c(COc3ccccc3)n[nH]c2=S)cc1	12.8%	-20.2%	7.94µM*	?	-35.1%	16.3%
O=C(NNC(=S)Nc1ccc(Br)cc1)c1cccnc1	.	-0.9%	10µM*	33.6%	-16.1%	10.1%
